Source: PubChem BioAssay
M1 PAM parental – counter-screen for M1 PAMs: effect in parental CHO-K1 cells | activation, % at 3 µM | hit rate 0.02% among 360,000 | ATP EC20, Fluo-8 calcium fluorescence; 0% at ATP EC20, 100% at ATP max;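 active means activation above the run cutoff, the mean activation of all test compounds plus 3 SD, cut at about 40% in these data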;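 further: peak over basal fluorescence ratio in a 140 s read after ATP addition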
CHO-K1 Ca ag – M1 agonist counterscreen hit in parental CHO-K1 cells | Fluo-8 calcium fluorescence; scaled to maximal ATP response, vehicle zero | activation, % at 3 µM | hit rate 0.48% among 360,000 | AID 602248; in the data active means activation above about 15%;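 further: untransfected CHO-K1 host cells lacking M1 receptor as counterscreen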
CHRM1 antagonist – antagonists of human M1 muscarinic receptor. P11229. CHO-K1 hM1, Fluo-8 calcium fluorescence, ACh EC80 antagonist. inhibition, % at 3 µM. hit rate 1.3% among 360,000. AID 588852;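 active means percent inhibition above its own plate's cutoff, namely the mean of that plate's compound wells plus 3 SD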;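 further: peak over basal fluorescence ratio during 140 s after agonist addition; 0% = ACh EC80 plus DMSO and 100% = DMSO alone without agonist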
Target sequence (P11229 whole entry, looked up): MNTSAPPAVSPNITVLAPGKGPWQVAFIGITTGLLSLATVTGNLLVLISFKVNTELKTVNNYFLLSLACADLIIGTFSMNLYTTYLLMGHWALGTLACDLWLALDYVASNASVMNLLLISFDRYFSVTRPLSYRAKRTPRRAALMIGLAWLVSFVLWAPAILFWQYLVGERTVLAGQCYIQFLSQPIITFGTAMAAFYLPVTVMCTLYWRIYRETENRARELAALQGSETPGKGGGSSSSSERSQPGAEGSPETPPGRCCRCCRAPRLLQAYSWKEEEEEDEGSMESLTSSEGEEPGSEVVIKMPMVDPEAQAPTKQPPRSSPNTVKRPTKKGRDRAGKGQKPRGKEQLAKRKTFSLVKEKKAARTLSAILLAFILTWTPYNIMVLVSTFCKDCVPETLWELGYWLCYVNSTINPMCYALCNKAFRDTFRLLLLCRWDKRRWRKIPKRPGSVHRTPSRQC
M1 ag – human M1 muscarinic receptor agonism | CHO-K1 hM1, Fluo-8 calcium fluorescence, agonist mode; 0% DMSO, 100% acetylcholine EC100 | activation, % at 3 µM | hit rate 0.33% among 360,000;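 active means activation above the run's mean compound activation plus 3 SD, cut at about 16% in these data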;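 further: peak over basal fluorescence ratio within a 140 s kinetic read after compound addition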
CHO-K1 Ca antag – M1 antagonist counterscreen hit in parental CHO-K1 cells; ATP-induced calcium, Fluo-8 fluorescence; inhibition, % at 3 µM; hit rate 0.6% among 360,000; AID 602250;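 active means inhibition above a per-plate cutoff, the plate's mean sample inhibition plus 3 SD, cut at about 24% in these data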;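 further: 0% = DMSO plus EC80 ATP and 100% = DMSO alone without ATP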
M1 PAM – human CHRM1 positive allosteric modulation. CHO-K1 hM1, Fluo-8 calcium fluorescence, ACh EC20; 0% = ACh EC20, 100% = maximal ACh. activation, % at 3 µM. hit rate 0.088% among 360,000; in the data active means activation above about 19%, passing the limit was not always enough
* marks the source's active call; other numbers are inactive results; ! = not active in a repeat. A selection: hits, their analogues and other compounds. The true share with any hit is near 2.3%.

SMILES	M1 PAM parental	CHO-K1 Ca ag	CHRM1 antagonist	M1 ag	CHO-K1 Ca antag	M1 PAM
COCOCCn1cc(CN2CCS(=O)(=O)N(Cc3ccc(-c4ccc(OC)cc4)cc3)C(C(C)C)C2=O)nn1 (stereo not drawn)	11	1	0	-5	-11	-2
CC1(C(=O)NS(=O)(=O)c2cccc(OC(F)F)c2)CCN1C(=O)c1cccc(F)c1 (stereo not drawn)	2	0	-9	0	-1	7
CCCC(O)(c1ccc(Cl)cc1)C(CN1CCOCC1)c1ccccc1 (stereo not drawn)	0	0	61*	-8	0	-21
CN1C(=O)C(N=Nc2ccc([N+](=O)[O-])cc2)SC1=S (stereo not drawn)	11	10	4	12	-17	-11
Nc1c(Cl)ncnc1N/N=C/c1ccncc1	-20	-1	-9	-2	26*	8
O=C(NCc1csc2ccccc12)Nc1cc(Cl)cc(Cl)c1	-18	4	33*	0	13	-21
CN1CCN(/C=N/c2c(C#N)cnn2-c2ccccc2)CC1	4	0	30*	-3	-2	-13
Cc1ccccc1C(NC(=O)C1CCN(Cc2ccc(Oc3ccccc3)cc2)CC1)c1ccsc1 (stereo not drawn)	12	1	-4	-5	-3	-3
O=C1c2cccc3c(N4CCCCC4)ccc(c23)C(=O)N1CCO	1	17*	1	12	1	3
O=C(Nc1ccnn1C1CCN(C2CCC2)CC1)c1ccccc1Cl	9	1	-15	-5	46*	8
CC1CC(C)CN(C(=O)COC(=O)c2cc(S(=O)(=O)N3CCOCC3)ccc2F)C1 (stereo not drawn)	-23	0	57*	-2	7	-18
COc1ccc2cc(C(=O)C3CCCN(Cc4cccc(C)n4)C3)ccc2c1 (stereo not drawn)	12	5	60*	-7	-17	-27
COc1cc(=O)n(C)c2cc(N(C)C)ccc12	19	0	-16	-4	-12	20*
CC(C)C[C@@H]1CN=C(N)N1C[C@@H]1CCCN1C[C@@H](C(C)C)N1C[C@@H](Cc2ccccc2)N(CCCC2CCCC2)C1=N	16	0	-3	-11	-8	-5
c1ccc(N2CCN(Cc3ccc4c(c3)OCO4)CC2)nc1	14	0	1	-7	2	0
CCCCCNC(=O)c1ccc(NC(=O)CC2SC(N3CCCC3)=NC2=O)cc1 (stereo not drawn)	18	0	-11	-5	-8	4
COCCCN1C(=O)C(CC(=O)NCC2CCCCC2)CC(C(=O)N2CCOCC2)=C1C (stereo not drawn)	15	0	-5	-2	1	5
CCCCCCCCCC[N+](C)(C)CC/C=C1/c2ccccc2Sc2ccc(Cl)cc21	0	0	83*	-8	-16	-33
FC(F)Sc1ccc(NC(=S)NCC2CCCCC2)cc1	6	13	31*	1	17	-16
O=C(Nc1nc(OCC(F)(F)F)cnc1/C=C\c1ccccc1)c1ccccc1	4	0	-22	-4	-10	12
Clc1cccc(COn2c(-c3ccc(Cl)cc3Cl)nc3ncccc32)c1	23	1	2	-5	-5	-8
COc1cc(NC(=O)CCN2CCN(c3ccccc3OC)CC2)cc(OC)c1	16	2	-11	-4	-14	1
CCc1nc2c(OCC(=O)C(C)(C)C)cccn2c1N(C=O)Cc1ccccc1	-16	0	-10	-3	4	1
CC1(C(=O)O)CCN1C(=O)c1cccc(C(F)(F)F)c1 (stereo not drawn)	10	1	-11	-1	-12	5
NS(=O)(=O)c1ccc(N2CCN(C(=O)C3COc4ccccc4O3)CC2)nc1 (stereo not drawn)	-27	0	-9	2	13	6
SMILES	M1 PAM parental	CHO-K1 Ca ag	CHRM1 antagonist	M1 ag	CHO-K1 Ca antag	M1 PAM
CSc1ncc(CN2CCN(C3CCCC3)C(CCO)C2)cn1 (stereo not drawn)	15	13	34*	-6	-2	-18
COc1ccc(CCNC(=O)/C(C#N)=C2\N=C(NC(=O)c3ccco3)c3ccccc32)cc1	14	1	-11	1	-7	5
CCc1ccc(C(O)c2ncc(-c3ccccc3Cl)[nH]2)cc1 (stereo not drawn)	13	5	-10	-1	-13	-5
COc1ccccc1-c1ccc2c(c1)C(C)(Cc1cccc(C#N)c1)C(=O)N2 (stereo not drawn)	-8	0	0	-3	-1	-1
COc1cccc(CN2CCCC(C(=O)c3ccc4c(c3)OCO4)C2)c1OC (stereo not drawn)	16	1	57*	-11	-13	-26
O=Cc1cc([N+](=O)[O-])ccc1N1CCN(Cc2ccc3c(c2)OCO3)CC1	-7	10	35*	-6	-10	-30
CC1(C(=O)Nc2cnc3ccccc3c2)CCN1Cc1cc2ccccc2o1 (stereo not drawn)	-16	3	10	-5	35*	-9
O=C(c1ccc(Br)o1)N1CCN(C23CC4CC(CC(C4)C2)C3)CC1	-12	0	67*	-6	13	-22
CC(C)(C)C(O)(CC#CCN1CCCC1)c1ccccc1 (stereo not drawn)	-11	0	98*	-5	-6	-23
COc1ccc(C(=O)NC(=S)NNC(=O)c2ccccc2C)cc1	-31	85*	19	85*	24*	-22
CCn1c(=O)c(C(=O)NNC(=O)c2ccccc2)c(O)c2ccccc21	-8	19*	-6	11	2	2
CCCCOc1ccc(S(=O)(=O)NC(=O)C2(C)CCN2C(=O)Cc2cccs2)cc1 (stereo not drawn)	20	0	-16	-2	-12	6
OC[C@@H]1CN(Cc2ccc(Cl)cc2)C[C@H](n2cnc3c(Nc4ccccc4)ncnc32)O1	-6	4	10	-1	6	-3
Cn1c(=O)c2[nH]c(CCCCCCCCc3nc4ccccc4[nH]3)nc2n(C)c1=O	-11	12	37*	0	-3	-23
CC1(C(=O)NS(=O)(=O)C2CC2)CCCN(C(=O)c2c(F)cccc2F)C1 (stereo not drawn)	0	0	-2	1	-7	0
O=C(Nc1ccc([N+](=O)[O-])cc1)Nc1nc(-c2ccc(Cl)s2)cs1	-4	10	8	6	34*	-10
Cc1ccc(S(=O)(=O)Nc2ccc(O)c3ccccc23)c(C)c1	-28	1	11	-1	27*	-4
c1ccc2c(c1)[nH]c1c(N3CCC4(CC3)OCCO4)ncnc12	18	7	8	2	-13	-6
CN(C)CC(O)COC(c1ccccc1)c1ccccc1 (stereo not drawn)	12	1	39*	-10	-4	-34
CC(CC(=O)Nc1ccc(Cl)c(S(=O)(=O)N2CCOCC2)c1)c1ccccc1 (stereo not drawn)	-15	15*	21	3	5	-14
COc1ccccc1C(=O)NCCC(=O)NC1CCCC(C)C1C (stereo not drawn)	20	4	-7	-2	-12	6
